High-throughput results deposited in PubChem BioAssay by National Center for Advancing Translational Sciences (NCATS).
SARS PLP yeast = qHTS of Yeast-based Assay for SARS-CoV PLP | S. cerevisiae expressing SARS-CoV PLpro, growth rescue | Potency, µM (doses to about 32.9 µM), inactives show at the highest dose activity, positive = growth rescue, hits mostly activators | 330,000 compounds, 0.19% hits | AID 485353, 2010; calls by dose curve; further: 0% is about no effect; nearly all actives have a fitted effect of over 55% in size
Pf growth 96h = Primary qHTS for delayed death inhibitors of the malarial parasite plastid, 96 hour incubation; P. falciparum luciferase reporter growth, 96 h; Potency, µM (highest dose often 28.7 µM), for the others: top-dose activity change, negative = inhibition, most hits filed as inhibitors; 320,000 compounds, 6.9% hits; AID 504834, 2011; further: on the % scale 0 is the no-effect control and ±100 the full control effect
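Plates of compound plus infected erythrocytes (2% hematocrit, 0.05% parasitemia final) incubate 96 hours, 37 C, 5% CO2. Detection reagent added; reduced luminescence from the parasites' luciferase reporter flags inhibition.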
Pf growth 48h = Primary qHTS for delayed death inhibitors of the malarial parasite plastid, 48 hour incubation. P. falciparum luciferase growth in erythrocytes, 48 h. Potency, µM (doses to about 28.7 µM), for the others: at the top dose activity change, negative = inhibition, most hits filed as inhibitors. 310,000 compounds, 5.9% hits; further: on the % scale 0 is the no-effect control and ±100 the full control effect
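Compounds are pin-transferred into medium, infected erythrocytes (2% hematocrit, 0.1% parasitemia final) are added, and plates sit one parasite generation at 37 C in 5% CO2. Detection reagent is then added and luminescence measured.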
NS1 function inh = qHTS Assay for Inhibitors of Influenza NS1 Protein Function. Potency, µM (titrated, usually from 46.1 µM), without a hit: at the highest dose activity, positive = more growth. 270,000 compounds, 0.4% hits. AID 2326, 2010; calls by dose curve; further: actives are rising curves; nearly all actives have a fitted effect of over 50% in size
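S. cerevisiae expressing influenza A NS1, grown in glucose, washed, then diluted 1:100 into pH 6.0 -URA galactose medium with 23 nl compound. Growth recovery read as OD600; NS1-free strain serves as control.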
An asterisk follows results filed as active; u = inconclusive; x = no result shown. Only some compounds are listed: those with a hit (about 10% of all), similar ones and a draw of the others. Unless noted, the call rests on the fitted dose curve; in most records, active means well fitted inhibition curve with a large enough effect; inconclusive means small, poorly fitted or top-dose-only effect, or another doubt; inactive means no such curve, though single readings can be large or run the other way. Potency means the concentration at half of the fitted maximal effect.

SMILES	SARS PLP yeast	Pf growth 96h	Pf growth 48h	NS1 function inh
Cc1csc(CN(C)C(=O)CC2C(=O)NCCN2Cc2ccc(F)c(F)c2)n1 (stereo unspecified)	0.4%	13.1µM*	7.1%	-2.2%
Cc1ccc([N+](=O)[O-])cc1NC(=O)CNC1CCCCC1	-1.7%	-12.4%	11.7µM*	18.2%
Cn1cccc1Cc1nnc(SCC(=O)N2CCCc3ccccc32)n1-c1ccc(F)cc1	-2.6%	8.28µM*	u	-20.8%
CC(C)(C)c1ccc(OCCC(=O)NCCc2ccc(S(N)(=O)=O)cc2)cc1	-0.1%	-19.4%	-0.2%	-13.4%
Cc1c(Cl)cccc1NC(=O)C1Cc2ccccc2CN1C(=O)c1ccccc1 (stereo unspecified)	u	9.28µM*	-11.6%	6.3%
COCCC1CCCCN1C(=O)c1ccc2nc(Cc3ccccc3F)oc2c1 (stereo unspecified)	-10.0%	5.3%	u	1.8%
O=C(C[N+]12CN3CN(CN(C3)C1)C2)c1ccc(-c2ccccc2)cc1	x	x	x	-7.9%
CCC(C(=O)NCc1ccco1)N(C(=O)CNS(=O)(=O)c1ccccc1)C1CCCCC1 (stereo unspecified)	-11.9%	6.57µM*	x	-0.6%
Cc1cnn(-c2cc(N/N=C/c3ccccc3F)ncn2)c1	-6.1%	13.1µM*	25.3%	1.5%
CC(C)(C)c1ccc(OCC(=O)N2CCN(c3ccccn3)CC2)cc1	-3.4%	u	u	x
CSc1ccc(CNC(=O)C2Cc3cc(S(=O)(=O)N4CCCC4)ccc3N2C(C)=O)cc1 (stereo unspecified)	7.4%	-2.0%	-10.0%	-2.9%
O=C1Nc2c(Br)cccc2C1=O	3.9%	x	x	x
CCCCCn1nc(C(=O)N(CC)c2c(N)n(CCCC)c(=O)[nH]c2=O)c2ccccc2c1=O	2.2%	x	x	x
Cc1ccc(CNC(=O)c2ccc(N3CCC4(CC3)CC(c3cccc(Br)c3)=NO4)c(NC(=O)c3ccccc3)c2)cc1	1.5%	u	9.28µM*	x
C#CC(CC)(CC)NC(=O)c1cc(S(=O)(=O)N2CCCCC2)ccc1N1CCOCC1	3.4%	u	u	x
CCN(CC)S(=O)(=O)c1ccc(N2CCCC2)c(C(=O)OCC(=O)/C(C#N)=C(\C)N)c1	-1.3%	0.0%	9.28µM*	-2.9%
CCCCn1c(S(=O)(=O)O)nc2ccccc21	2.8%	u	2.5%	1.2%
O=C(Nc1ccc(S(=O)(=O)N2CCCCC2)cc1)c1ccc(CN2CCc3ccccc3C2)cc1	-2.7%	7.38µM*	u	10.8%
O=C(NCCc1ccccc1)c1ccc(Cn2c(SCc3cccc(F)c3)nc3cccnc32)cc1	1.6%	3.29µM*	9.28µM*	x
COC(=O)Cn1c(CN(Cc2ccccc2)Cc2ccccc2)nc2c1c(=O)[nH]c(=O)n2C	-3.4%	u	u	-6.7%
c1ccc(CCCN2CCN(CCOC(c3ccccc3)c3ccccc3)CC2)cc1	x	x	x	-33.7%
COc1cccc(C(=O)NCCS(=O)(=O)N2CC(C)CC(C)C2)c1 (stereo unspecified)	-0.3%	48.9%	22.5%	x
O=C(NCCC(=O)N1CCN(c2ccc(F)cc2)CC1)c1ccco1	-3.1%	4.0%	-16.6%	x
CCN(CC)S(=O)(=O)c1cccc(C(=O)Nc2cc3oc4ccccc4c3cc2OC)c1	-7.1%	u	-22.6%	0.4%
CCOC(=O)Nc1ccc2c(CN3CCN(S(=O)(=O)c4ccccc4F)CC3)cc(=O)oc2c1	0.4%	10.4µM*	9.28µM*	x
C/C(=N/OCO/N=C(\C)c1ccccc1F)c1ccccc1F	-11.4%	1.65µM*	-5.1%	-0.5%
CCCCCCSc1ccc([C@H]2N[C@@](C)(C(=O)OC)[C@H]3C(=O)N(C)C(=O)[C@@H]23)cc1	-2.7%	u	14.7µM*	x
